Results published in PubChem BioAssay AID720519 (National Center for Advancing Translational Sciences (NCATS), 2013).
Results filed as inconclusive are left out. Active and inactive are the calls of the source. Calls come from the whole dose curve; as a rule, active = well fitted activation curve with a large enough effect; inconclusive = small, poorly fitted or top-dose-only effect; inactive = flat fitted curve, though single readings scatter.

Assay: qHTS for Inhibitors of Cell Surface uPA Generation: Confirmatory Assay for Cherry-picked Compounds
Conditions: cell surface uPA activity generation, qHTS confirmation; series mostly up to 115 µM
Summary of the method: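 RAW 264.7 cells at 4000/well, incubated overnight, then treated with compounds. After 24 h at 37 C, viability was read by ATPlite luminescence. An increase in signal indicates blocked uPA-dependent LF entry.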

Potency, inactive:
O=C1[C@H]2[C@@H](c3ccc(F)cc3)N3C(=O)N(c4cccc(F)c4)C(=O)[C@@]3(Cc3ccc(Cl)cc3)[C@H]2C(=O)N1C1CCCCC1
Cc1oc(-c2ccccc2F)nc1CS(=O)(=O)CC(=O)NC1CCCC(C)C1C (stereo unspecified)
COCC(=O)N1CCC(n2nccc2NC(=O)c2ccccc2OC)CC1
CC[C@]1(C(=O)OC)[C@H]2C(=O)N(C)C(=O)[C@H]2[C@H]2CN(C)C(=NC3CCCCC3)N21
COc1cc(CN2CCN(c3ncccn3)CC2)cc(OC)c1
CS(=O)(=O)Nc1cccc(C2=NN(S(=O)(=O)c3ccccc3)C(c3ccco3)C2)c1 (stereo unspecified)
COC(=O)C1=CN(Cc2ccc(F)cc2)C=C(C(=O)OC)C1c1ccc(O)c(OC)c1
O=[N+]([O-])c1ccc(SCc2ccncc2)nc1
Cc1ccc(C(=O)COc2cc(O)c3c(=O)cc(-c4ccccc4)oc3c2)cc1
CCNC(=S)NNC(=O)C(c1ccccc1)c1ccccc1
CCOc1ccc(-c2n[nH]c(=S)n2Cc2ccccc2)cc1
Cc1cccn2c(CNCC(C)Oc3cccnc3)c(C(=O)N3CCOCC3)nc12 (stereo unspecified)
Cc1cccc(C(=O)NCC(=O)OCC(=O)NC2CCCCCCC2)c1
Cc1nc(C(=O)N2CCC(n3nccc3NC(=O)Nc3ccccc3Cl)CC2)cs1
C=C(C)C(=O)O[C@H]1C/C(C)=C\C(=O)/C=C(\C)[C@H](O)[C@@H]2OC(=O)C(=C)[C@@H]21
Oc1c(N=NC(=S)Nc2ccccc2F)c2ccccc2n1Cc1ccccc1Cl
O=C(NCCCn1cccn1)C1CCC(=O)N(Cc2ccccc2F)C1 (stereo unspecified)
CCCOC(=O)CSC1=C(C#N)C(c2ccccc2Cl)CC(=O)N1 (stereo unspecified)
COc1ccc(/C(C)=N/N2CCOCC2)c(O)c1
CCOc1ccccc1C(=O)NC1CCN(CC(=O)Nc2cc(OC)ccc2OC)CC1
CC(C)(O)C#Cc1ccc(C(=O)N2CCCC(CCC(=O)NCc3ccccc3F)C2)cc1 (stereo unspecified)
